Inconclusive results are not listed. Calls of active or inactive are those of the source. Calls follow the shape of the dose curve; as a rule, active = well fitted cell-killing curve with a large enough effect; inconclusive = small, poorly fitted or top-dose-only effect, or effect the other way; inactive = flat fitted curve, though single readings scatter. Where a SMILES comes first, the peptide text is derived from it. The star is where a group is joined. βNA = c1ccc2cc(N*)ccc2c1; Cbz = O=C(OCc1ccccc1)*
Key:
Test in all cases: Primary qHTS to identify gynecologic anti-cancer compounds using libraries of approved drugs and bioactive compounds (AID 1345084); also: nearly all actives have a fitted effect of over 55% in size
[1] = system: C33A; conditions: Gynecologic cancer cell panel viability, ATPlite luminescence, 48 h; series mostly up to 57.5 µM
How it was run: (§1)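 ATP-based viability (ATPlite), 1,000 cells/well, 16 h pre-incubation, 48 h compound at 37 C, 5% CO2, 15 min RT before read.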

[2] = system: CAOV3; conditions: Gynecologic cancer cell panel viability, ATPlite luminescence, 48 h; series mostly up to 57.5 µM
How it was run: as §1

[3] = system: CASKI; conditions: Gynecologic cancer cell panel viability, ATPlite luminescence, 48 h; series mostly up to 57.5 µM
How it was run: as §1

[4] = system: Es-2; conditions: Gynecologic cancer cell panel viability, ATPlite luminescence, 48 h; series mostly up to 57.5 µM
How it was run: as §1

[5] = system: HeLa; conditions: Gynecologic cancer cell panel viability, ATPlite luminescence, 48 h; series mostly up to 57.5 µM
How it was run: as §1

[6] = system: Hek293T; conditions: Gynecologic cancer cell panel viability, ATPlite luminescence, 48 h, control line for the selectivity index; series mostly up to 57.5 µM
How it was run: as §1

[7] = system: JEG-3; conditions: Gynecologic cancer cell panel viability, ATPlite luminescence, 48 h; series mostly up to 57.5 µM
How it was run: as §1

[8] = system: OV90; conditions: Gynecologic cancer cell panel viability, ATPlite luminescence, 48 h; series mostly up to 57.5 µM
How it was run: as §1

[9] = system: PA-1; conditions: Gynecologic cancer cell panel viability, ATPlite luminescence, 48 h; series mostly up to 57.5 µM
How it was run: as §1

[10] = system: SKOV3; conditions: Gynecologic cancer cell panel viability, ATPlite luminescence, 48 h; series mostly up to 57.5 µM
How it was run: as §1

[11] = system: Tov-21-G; conditions: Gynecologic cancer cell panel viability, ATPlite luminescence, 48 h; series mostly up to 57.5 µM
How it was run: as §1

[12] = system: Tov112D; conditions: Gynecologic cancer cell panel viability, ATPlite luminescence, 48 h; series mostly up to 57.5 µM
How it was run: as §1
% is scaled to controls: 0 for no effect and ±100 for the full control effect.

CCCO[C@@H]1O[C@H](CO)[C@@H](O)[C@H](O)[C@H]1O[C@@H]1OC[C@@H](O)[C@H](O)[C@H]1O
inactive: Potency [1] | Potency [2] | outcome [3] | Potency [4] | Potency [5] | Potency [6] | Potency [7] | Potency [8] | Potency [9] | Potency [10] | Potency [11] | Potency [12]

COc1ccnc2[nH]cc(C(=O)C(=O)N3CCN(C(=O)c4ccccc4)CC3C)c12 (stereo not given)
inactive: Potency [1] | Potency [2] | outcome [3] | Potency [4] | Potency [5] | Potency [6] | Potency [7] | Potency [8] | Potency [9] | Potency [10] | Potency [11] | Potency [12]

COc1cc(CCCO)ccc1O[C@@H]1O[C@H](CO)[C@@H](O)[C@H](O)[C@H]1O
inactive: Potency [1] | Potency [2] | outcome [3] | Potency [4] | Potency [5] | Potency [6] | Potency [7] | Potency [8] | Potency [9] | Potency [10] | Potency [11] | Potency [12]

C=C1CC2C(C)(CCC(=O)O)C(C(C)(C)O)CCC2(C)C2(C(=O)OC)C(=O)C(C)(O)C(=O)C12C (stereo not given)
inactive: Potency [1] | Potency [2] | outcome [3] | Potency [4] | Potency [5] | Potency [6] | Potency [7] | Potency [8] | Potency [9] | Potency [10] | Potency [11] | Potency [12]

CCOC(=O)C1=C(N)Oc2ccc(Cl)cc2C1C(C#N)C(=O)OCC (stereo not given)
inactive: Potency [1] | Potency [2] | outcome [3] | Potency [4] | Potency [5] | Potency [6] | Potency [7] | Potency [8] | Potency [9] | Potency [10] | Potency [11] | Potency [12]

CC1OC(OC2C(OC(=O)[C@]34CCC(C)(C)C[C@H]3C3=CCC5[C@@]6(C)CC[C@H](OC7OC(C(=O)O)C(O)C(O)C7O)C(C)(C)C6CC[C@@]5(C)[C@]3(C)CC4O)OC(CO)C2O)C(O)C(O)C1OC1OCC(O)C(O)C1O (stereo not given in full)
inactive: activity change, negative = cytotoxicity [1] 6.97% [at 11.6 µM] | activity change, negative = cytotoxicity [2] 0.294% [at 11.6 µM] | activity change, negative = cytotoxicity [3] 7.85% [at 11.6 µM] | activity change, negative = cytotoxicity [4] -0.633% [at 11.6 µM] | activity change, negative = cytotoxicity [5] 8.57% [at 11.6 µM] | activity change, negative = cytotoxicity [6] 3.77% [at 11.6 µM] | activity change, negative = cytotoxicity [7] 3.79% [at 11.6 µM] | activity change, negative = cytotoxicity [8] -5.89% [at 11.6 µM] | activity change, negative = cytotoxicity [9] 30.3% [at 11.6 µM] | activity change, negative = cytotoxicity [10] -0.208% [at 11.6 µM] | activity change, negative = cytotoxicity [11] 5.56% [at 11.6 µM] | activity change, negative = cytotoxicity [12] -3.39% [at 11.6 µM]

C=C1CCC2C(C)(C)CCC[C@]2(C)[C@H]1CC/C(C)=C/C(=O)O (stereo not given in full)
inactive: Potency [1] | Potency [2] | outcome [3] | Potency [4] | Potency [5] | Potency [6] | Potency [7] | Potency [8] | Potency [9] | Potency [10] | Potency [11] | Potency [12]

COc1ccc(S(=O)(=O)Nc2nc(-c3cccc([N+](=O)[O-])c3)cs2)cc1OC
inactive: Potency [1] | Potency [2] | outcome [3] | Potency [4] | Potency [5] | Potency [6] | Potency [7] | Potency [8] | Potency [9] | Potency [10] | Potency [11] | Potency [12]

N=C(N)c1ccc2nc(-c3cc(CC(=O)NC(CC(=O)O)C(=O)O)cc(-c4cc(S(N)(=O)=O)ccc4O)c3O)[nH]c2c1 (stereo not given)
inactive: Potency [1] | Potency [2] | outcome [3] | Potency [4] | Potency [5] | Potency [6] | Potency [7] | Potency [8] | Potency [9] | Potency [10] | Potency [11] | Potency [12]

CC1(C)CC[C@]2(C(=O)O[C@@H]3O[C@H](CO)[C@@H](O)[C@H](O)[C@H]3O)CC[C@]3(C)C(=CCC4[C@@]5(C)CC[C@H](O[C@@H]6O[C@H](C(=O)O)[C@@H](O[C@@H]7O[C@H](CO)[C@@H](O)[C@H](O)[C@H]7O)[C@H](O)[C@H]6O)C(C)(C)C5CC[C@]43C)C2C1 (stereo not given in full)
inactive: activity change, negative = cytotoxicity [1] -1.25% [at 11.6 µM] | activity change, negative = cytotoxicity [2] 6.34% [at 11.6 µM] | activity change, negative = cytotoxicity [3] 0.127% [at 11.6 µM] | activity change, negative = cytotoxicity [4] -4.47% [at 11.6 µM] | activity change, negative = cytotoxicity [5] 6.83% [at 11.6 µM] | activity change, negative = cytotoxicity [6] 3.96% [at 11.6 µM] | activity change, negative = cytotoxicity [7] -0.8% [at 11.6 µM] | activity change, negative = cytotoxicity [8] 3.65% [at 11.6 µM] | activity change, negative = cytotoxicity [9] 12% [at 11.6 µM] | activity change, negative = cytotoxicity [10] 7.57% [at 11.6 µM] | activity change, negative = cytotoxicity [11] 4.63% [at 11.6 µM] | activity change, negative = cytotoxicity [12] 2.05% [at 11.6 µM]

CC(C)CC(c1c(O)c(C=O)c(O)c(C=O)c1O)C1CCC(C)(O)C2CC(C(C)(C)O)CCC12C (stereo not given)
inactive: Potency [1] | Potency [2] | outcome [3] | Potency [4] | Potency [5] | Potency [6] | Potency [7] | Potency [8] | Potency [9] | Potency [10] | Potency [11] | Potency [12]

COc1cc(O)cc2c1C(=O)OC(C)C2 (stereo not given)
inactive: Potency [1] | Potency [2] | outcome [3] | Potency [4] | Potency [5] | Potency [6] | Potency [7] | Potency [8] | Potency [9] | Potency [10] | Potency [11] | Potency [12]

CC(C)CC(NC(=O)OCc1ccccc1)C(=O)NC(CC(C)C)C(=O)NC(CCC(=O)O)C(=O)Nc1ccc2ccccc2c1 (stereo not drawn) (Cbz-Leu-Leu-Glu-βNA; configuration not given here)
inactive: Potency [1] | Potency [2] | outcome [3] | Potency [4] | Potency [5] | Potency [6] | Potency [7] | Potency [8] | Potency [9] | Potency [10] | Potency [11] | Potency [12]

O=C1OC(c2ccc(O)cc2)C(O)=C1Cc1ccccc1 (stereo not given)
inactive: Potency [1] | Potency [2] | outcome [3] | Potency [4] | Potency [5] | Potency [6] | Potency [7] | Potency [8] | Potency [9] | Potency [10] | Potency [11] | Potency [12]

COC1CC(O[C@H]2CC[C@@]3(C)C(=CC[C@]4(O)C3[C@H](O)[C@@H](O)[C@]3(C)[C@@H]([C@H](C)O)CC[C@@]34O)C2)OC(C)C1OC1CC(OC)C(OC2CC(OC)C(OC3OC(C)C(OC4OC(CO)C(O)C(O)C4O)C(OC)C3O)C(C)O2)C(C)O1 (stereo not given in full)
inactive: activity change, negative = cytotoxicity [1] 15.5% [at 11.6 µM] | activity change, negative = cytotoxicity [2] 14.6% [at 11.6 µM] | activity change, negative = cytotoxicity [3] 17.9% [at 11.6 µM] | activity change, negative = cytotoxicity [4] 5.18% [at 11.6 µM] | activity change, negative = cytotoxicity [5] -0.017% [at 11.6 µM] | activity change, negative = cytotoxicity [6] 8.49% [at 11.6 µM] | activity change, negative = cytotoxicity [7] -0.832% [at 11.6 µM] | activity change, negative = cytotoxicity [8] -7.88% [at 11.6 µM] | activity change, negative = cytotoxicity [9] -4.49% [at 11.6 µM] | activity change, negative = cytotoxicity [10] 1.02% [at 11.6 µM] | activity change, negative = cytotoxicity [11] -0.0649% [at 11.6 µM] | activity change, negative = cytotoxicity [12] 1.61% [at 11.6 µM]

From PubChem BioAssay (NCATS)
